23 compounds from PubChem BioAssay can be followed below.

Molecules are shown by their SMILES. Active and inactive are the calls of the source. No rule for the calls is given here. Where a SMILES comes first, the peptide text is derived from it. The star is where a group is joined. Boc = CC(C)(C)OC(=O)*

As a reminder, the inhibition is the share of the control response that was lost under treatment.

In this assay the target is Pantothenate synthetase (Mycobacterium tuberculosis (strain ATCC 25618 / H37Rv)) (UniProt P9WIL5). As to the kind of experiment: Recombinant Mtb pantothenate synthetase (PanC) inhibitors, coupled enzyme, confirmatory (AID 375).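 Also: 0% = full reaction with vehicle and 100% = no enzyme background.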 The following applies: coupled enzyme assay; at 10 µM, hits give high values.
Chain of Pantothenate synthetase (Mycobacterium tuberculosis (strain ATCC 25618 / H37Rv)) (P9WIL5 whole entry, looked up): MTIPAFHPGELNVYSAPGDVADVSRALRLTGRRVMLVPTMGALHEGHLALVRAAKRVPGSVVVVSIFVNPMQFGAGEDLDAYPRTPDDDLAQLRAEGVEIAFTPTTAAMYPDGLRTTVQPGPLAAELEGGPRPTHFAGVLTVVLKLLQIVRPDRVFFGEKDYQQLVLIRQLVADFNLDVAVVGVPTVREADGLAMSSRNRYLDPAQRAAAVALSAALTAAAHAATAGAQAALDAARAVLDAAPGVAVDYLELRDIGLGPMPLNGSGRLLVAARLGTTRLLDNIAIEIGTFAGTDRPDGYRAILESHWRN
On to `CCCn1c(N2CCN(CC(=O)Nc3ccc4c(c3)OCCO4)CC2)nc2ccccc21`, for which the inhibition is 6% (inactive). Take `Cc1ccc(S(=O)(=O)C2(C(=O)Nc3nccs3)CC2)cc1`: the inhibition is 0% (inactive). Under `c1ccc(CCc2nn3c(Cn4cnc5ccccc54)nnc3s2)cc1` stands 5% (inactive); under `CCOC(=O)N1CCN(c2cc3nccnc3cc2F)CC1`, 6% (inactive); under `Nc1c(C(=O)NCCc2ccccc2)nnn1Cc1ccccc1`, 0% (inactive). The value for `Cc1cc(C)n(-c2nc(C)nc3sc4c(c23)CCC(C)C4)n1` (stereo not drawn) was 0% (inactive); that for `CC1CCCCN1CCNS(=O)(=O)c1ccc2c(c1)oc(=O)n2C` (stereo not drawn) was 0% (inactive); that for `CN(C)Cc1c(O)ccc2oc(Cc3ccccc3)cc12` was 8% (inactive). For the compound `CS(=O)(=O)N1CCN(c2ccccc2NC(=O)c2ccc(-c3ccc(Cl)cc3Cl)o2)CC1`, the inhibition is 7% (inactive). Under `Cc1nnc(SCC(=O)Nc2ccc3c4c(cccc24)CC3)n1C` stands 0% (inactive).

As to `COCCn1c(=NC(=O)CSC(C)=O)sc2cc(F)ccc21`, the inhibition was 12% (inactive). The value for `CN(C)S(=O)(=O)Nc1ccccc1C(N)=O` was 0% (inactive). Under `Cc1ccc(OCc2nnc(SCC(=O)Nc3ccc4c(c3)OCO4)n2C)cc1` stands 0% (inactive).

For the compound `NC(=O)CSc1cn(CCNC(=O)c2cccs2)c2ccccc12`, the inhibition is 0% (inactive). The value for `Cc1ccc(CN2C(=O)CCC2C(=O)NC2CCCC2)cc1` (stereo not drawn) was 0% (inactive). The value for `CS(=O)(=O)Nc1ccccc1C(=O)O` was 0% (inactive); that for `COC(=O)c1ccccc1NS(=O)(=O)c1ccc(F)cc1` was 0% (inactive); that for `CC(NC(=O)OC(C)(C)C)C(=O)N1CCCC1C(=O)NC(Cc1ccccc1)C(N)=O` (stereo not drawn) (Boc-Ala-Pro-Phe-NH2; configuration not given here) was 7% (inactive). Under `CC1CCN(S(=O)(=O)c2ccc(Br)s2)CC1` stands 0% (inactive); under `COc1ccc(CCN(C)CCCC(C#N)(c2cc(OC)c(OC)c(OC)c2)C(C)C)cc1OC` (stereo not drawn), 0% (inactive); under `Cc1cc(C)nc(NC(=O)c2c(-c3c(Cl)cccc3Cl)noc2C)n1`, 2% (inactive). Turning to `O=C(Nc1ccccn1)N1CCOCC1`, the inhibition was 4% (inactive). Turning to `CN1CCN(c2ncnc3c2cnn3-c2ccc(Cl)cc2)CC1`, the inhibition is 1% (inactive).
